Experiment in all cases: yeast three-hybrid, YBZ-1, SC-Leu-His + 0.5 mM 3-AT, 4 days
Common to all, as to settings: tags: N-Gal4 AD-HA kept; label: inside an RPR1-promoter hybrid RNA with tandem MS2 sites; ssRNA

One test addresses PUM1 PUF domain R3-WYR (Homo sapiens, UniProt Q14671 828-1176, C935W;R936Y;Q939R). In outline: (§1)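 Sequencing with Illumina followed PCR amplification of the repeat regions from transformants grown four days on SC-Leu (input) or SC-Leu-His + 0.5 mM 3-AT (selection). The transformants were strain YBZ-1 with a LexA–MS2 coat fusion and a HIS3 reporter, carrying Pumilio-1 PUF domain libraries and matching RNA elements. The interaction score is the log change in variant frequency from input to selection, computed in log2 with a pseudocount of 1 for absent variants.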

In a further test the target is PUM1 PUF domain R3-RPW (Homo sapiens, UniProt Q14671 828-1176, C935R;R936P;Q939W). In outline:
as §1

A further test has as its target PUM1 PUF domain R3-LRV (Homo sapiens, UniProt Q14671 828-1176, C935L;Q939V). A digest of the protocol:
as §1

The next test deals with PUM1 PUF domain R3-NPG (Homo sapiens, UniProt Q14671 828-1176, C935N;R936P;Q939G). A digest of the protocol: as §1
Another test addresses PUM1 PUF domain R2-RKS (Homo sapiens, UniProt Q14671 828-1176, N899R;Y900K;Q903S). A digest of the protocol:
as §1

The target of another test is PUM1 PUF domain R4-EYL (Homo sapiens, UniProt Q14671 828-1176, N971E;H972Y;Q975L). A digest of the protocol:
as §1

Another test has as its target PUM1 PUF domain R3-IYV (Homo sapiens, UniProt Q14671 828-1176, C935I;R936Y;Q939V). A digest of the protocol: as §1
For the next test, the target named is PUM1 PUF domain R1-QTK (Homo sapiens, UniProt Q14671 828-1176, S863Q;R864T;Q867K). A digest of the protocol:
as §1

The next test addresses PUM1 PUF domain R1-RFQ (Homo sapiens, UniProt Q14671 828-1176, S863R;R864F). In outline: as §1
The next test addresses PUM1 PUF domain R8-RHR (Homo sapiens, UniProt Q14671 828-1176, N1122R;Y1123H;Q1126R). In outline:
as §1

In another test the target is PUM1 PUF domain R8-RMR (Homo sapiens, UniProt Q14671 828-1176, N1122R;Y1123M;Q1126R). A digest of the protocol:
as §1

For a further test, the target named is PUM1 PUF domain R5-DHN (Homo sapiens, UniProt Q14671 828-1176, C1007D;R1008H;Q1011N). A digest of the protocol:
as §1

The target in the next test is PUM1 PUF domain R8-RHA (Homo sapiens, UniProt Q14671 828-1176, N1122R;Y1123H;Q1126A). In outline:
as §1

For a further test, the target named is PUM1 PUF domain R4-SRT (Homo sapiens, UniProt Q14671 828-1176, N971S;H972R;Q975T). A digest of the protocol: as §1
Chain of PUM1 PUF domain R4-SRT (Q14671 828-1176 N971S/H972R/Q975T): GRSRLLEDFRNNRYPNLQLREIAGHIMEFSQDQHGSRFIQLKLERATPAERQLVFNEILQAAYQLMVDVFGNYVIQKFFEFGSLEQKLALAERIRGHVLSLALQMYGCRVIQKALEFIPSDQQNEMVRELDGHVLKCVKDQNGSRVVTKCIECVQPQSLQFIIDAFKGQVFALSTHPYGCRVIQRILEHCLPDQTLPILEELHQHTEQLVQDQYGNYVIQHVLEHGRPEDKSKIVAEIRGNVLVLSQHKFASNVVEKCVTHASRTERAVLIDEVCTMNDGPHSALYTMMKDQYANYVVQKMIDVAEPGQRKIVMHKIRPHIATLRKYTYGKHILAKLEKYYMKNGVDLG
Another test deals with T1, PUM1 PUF domain R6-IWQ (Homo sapiens, UniProt Q14671 828-1176, N1043I;Y1044W).
T1 sequence: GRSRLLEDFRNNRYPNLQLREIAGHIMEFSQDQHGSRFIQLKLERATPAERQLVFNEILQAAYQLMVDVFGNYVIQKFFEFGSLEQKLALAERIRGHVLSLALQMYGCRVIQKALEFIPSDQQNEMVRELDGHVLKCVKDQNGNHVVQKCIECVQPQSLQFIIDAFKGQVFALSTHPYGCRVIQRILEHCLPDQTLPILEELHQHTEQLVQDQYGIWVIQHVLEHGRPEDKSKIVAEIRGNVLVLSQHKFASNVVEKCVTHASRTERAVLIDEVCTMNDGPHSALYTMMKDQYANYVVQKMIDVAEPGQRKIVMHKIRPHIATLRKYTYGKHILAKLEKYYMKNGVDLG
A digest of the protocol: as §1

Chain of PUM1 PUF domain R4-EYL (Q14671 828-1176 N971E/H972Y/Q975L): as the sequence (Q14671 828-1176 N971S/H972R/Q975T) above, with S144E, R145Y, T148L counted along it
Chain of PUM1 PUF domain R1-RFQ (Q14671 828-1176 S863R/R864F): as the sequence (Q14671 828-1176 N971S/H972R/Q975T) above, with S36R, R37F, S144N, R145H, T148Q counted along it
Chain of PUM1 PUF domain R1-QTK (Q14671 828-1176 S863Q/R864T/Q867K): as the sequence (Q14671 828-1176 N971S/H972R/Q975T) above, with S36Q, R37T, Q40K, S144N, R145H, T148Q counted along it
Chain of PUM1 PUF domain R5-DHN (Q14671 828-1176 C1007D/R1008H/Q1011N): as the sequence (Q14671 828-1176 N971S/H972R/Q975T) above, with S144N, R145H, T148Q, C180D, R181H, Q184N counted along it
Chain of PUM1 PUF domain R8-RHR (Q14671 828-1176 N1122R/Y1123H/Q1126R): as the sequence (Q14671 828-1176 N971S/H972R/Q975T) above, with S144N, R145H, T148Q, N295R, Y296H, Q299R counted along it
Chain of PUM1 PUF domain R8-RHA (Q14671 828-1176 N1122R/Y1123H/Q1126A): as the sequence (Q14671 828-1176 N971S/H972R/Q975T) above, with S144N, R145H, T148Q, N295R, Y296H, Q299A counted along it
Chain of PUM1 PUF domain R2-RKS (Q14671 828-1176 N899R/Y900K/Q903S): as the sequence (Q14671 828-1176 N971S/H972R/Q975T) above, with N72R, Y73K, Q76S, S144N, R145H, T148Q counted along it
Chain of PUM1 PUF domain R8-RMR (Q14671 828-1176 N1122R/Y1123M/Q1126R): as the sequence (Q14671 828-1176 N971S/H972R/Q975T) above, with S144N, R145H, T148Q, N295R, Y296M, Q299R counted along it

Regarding “GGCUAGAACUAGUGGAUCCCCCGGCGCCCGGCGGCUCGAGCCCGGGUAAGUGUAAUUAGUCUGCAUGCCGCCGGGCGCCAUGCCUGCAGGUCGACUCUAGAAAACAUG”, the binding signal with PUM1 PUF domain R3-WYR is 2.58 log2 enrichment (interaction score); in the test with PUM1 PUF domain R3-RPW, 2.6 log2 enrichment (interaction score); with PUM1 PUF domain R3-LRV it was 1.41 log2 enrichment (interaction score); with PUM1 PUF domain R3-NPG, 2.86 log2 enrichment (interaction score).
On to “GGCUAGAACUAGUGGAUCCCCCGGCGCCCGGCGGCUCGAGCCCGGGUAAGUGUAAACAGUCUGCAUGCCGCCGGGCGCCAUGCCUGCAGGUCGACUCUAGAAAACAUG”, for which the binding signal with PUM1 PUF domain R2-RKS was 0.34 log2 enrichment (interaction score).
With “GGCUAGAACUAGUGGAUCCCCCGGCGCCCGGCGGCUCGAGCCCGGGUAAGUGUACAUAGUCUGCAUGCCGCCGGGCGCCAUGCCUGCAGGUCGACUCUAGAAAACAUG”, the binding signal in the test with PUM1 PUF domain R4-EYL is 1.81 log2 enrichment (interaction score).
As to “GGCUAGAACUAGUGGAUCCCCCGGCGCCCGGCGGCUCGAGCCCGGGUAAGUGUAAGUAGUCUGCAUGCCGCCGGGCGCCAUGCCUGCAGGUCGACUCUAGAAAACAUG”, the binding signal with PUM1 PUF domain R3-IYV is 4.55 log2 enrichment (interaction score); in the test with PUM1 PUF domain R3-WYR, 2.45 log2 enrichment (interaction score); in the test with PUM1 PUF domain R3-LRV, 3.77 log2 enrichment (interaction score).
For “GGCUAGAACUAGUGGAUCCCCCGGCGCCCGGCGGCUCGAGCCCGGGUAAGUGUAAAUCGUCUGCAUGCCGCCGGGCGCCAUGCCUGCAGGUCGACUCUAGAAAACAUG”, the binding signal is 2.31 log2 enrichment (interaction score) in the test with PUM1 PUF domain R1-QTK and 5.82 log2 enrichment (interaction score) in the test with PUM1 PUF domain R1-RFQ.
On to “GGCUAGAACUAGUGGAUCCCCCGGCGCCCGGCGGCUCGAGCCCGGGUAAGUGUAAAUAGUCUGCAUGCCGCCGGGCGCCAUGCCUGCAGGUCGACUCUAGAAAACAUG”, for which the binding signal with PUM1 PUF domain R4-EYL was 4.64 log2 enrichment (interaction score); with PUM1 PUF domain R3-IYV, 2.65 log2 enrichment (interaction score); with PUM1 PUF domain R8-RHR it was 5.61 log2 enrichment (interaction score); with PUM1 PUF domain R8-RMR, 1.55 log2 enrichment (interaction score); with PUM1 PUF domain R5-DHN it was 3.41 log2 enrichment (interaction score); with PUM1 PUF domain R8-RHA, 3.38 log2 enrichment (interaction score). In addition, the binding signal with PUM1 PUF domain R4-SRT was 3.46 log2 enrichment (interaction score).
Regarding “GGCUAGAACUAGUGGAUCCCCCGGCGCCCGGCGGCUCGAGCCCGGGUAAGUGAAAAUAGUCUGCAUGCCGCCGGGCGCCAUGCCUGCAGGUCGACUCUAGAAAACAUG”, the binding signal with PUM1 PUF domain R6-IWQ is 4.87 log2 enrichment (interaction score).

(Values after paper PMC8384837, “Expanding the binding specificity for RNA recognition by a PUF domain”.)
